# Assay results reported in PubChem BioAssay (Tox21).
# “And” between values parts separate entries of the source, which are not always exact repeats. Equal values may be shown once. Inconclusive results are not listed. Entries that show only a call come without a potency. The source holds several records for some structures; these can differ, active in one and inactive in another. The source made the active and inactive calls. Unless noted, calls follow the shape of the dose curve; as a rule, active = well fitted curve in the direction sought with a large enough effect in the repeat runs; inconclusive = weak or mixed curves; inactive = no such curve, though single readings can be large; an effect the other way counts as inactive or inconclusive. Starred links: 1 amine or outer side, 2 acyl side, 3 side chain; linkers in the order of their positions; H or OH if unused. Positions of bridges follow the written chain, without caps; N, C: chain ends. Non-standard residues stand in square brackets, D forms with d. Residues, ends and D or L forms follow the SMILES beside them. Chains are numbered I, II in the order given. Actinocin(9to1) = Cc1c2oc3c(C)ccc(C(=O)[*:1])c3nc-2c(C(=O)[*:2])c(N)c1=O; NMeV = CN[C@H](C(=O)O)C(C)C; Sar = CNCC(=O)O
# Experiments:
# [1] = qHTS assay to identify small molecule agonists of the peroxisome proliferator-activated receptor delta (PPARd) signaling pathway - cell viability counter screen (AID 743211); also: nearly all actives have a fitted effect of over 55% in size; also: potency is read from the fitted curve at half-maximal effect
# How it was run: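 Multiplexed format: after the 2 h room-temperature LiveBLAzer B/G FRET step, CellTiter-Glo was added to the same wells. Luminescence after 30 min gave cell viability; compound exposure was 17 h at 37C.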
# [2] = qHTS assay to identify small molecule antagonists of the peroxisome proliferator-activated receptor delta (PPARd) signaling pathway - cell viability counter screen (AID 743213); also: nearly all actives have a fitted effect of over 50% in size; also: potency is read from the fitted curve at half-maximal effect
# How it was run: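 CellTiter-Glo was added to PPARd-bla HEK293H wells following 17 h compound treatment in the presence of 300 nM L165041. Luminescence was recorded after 30 min at room temperature.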
# [3] = biological target: Peroxisome proliferator-activated receptor delta (Homo sapiens) (UniProt Q03181); assay: qHTS assay to identify small molecule antagonists of the peroxisome proliferator-activated receptor delta (PPARd) signaling pathway (AID 743215; active = well fitted inhibition curve with a large enough effect in the signal ratio in the repeat runs, not every such curve was filed as active; the % refers to the signal ratio;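 also: cells stimulated with agonist L165041 at 300 nM final during compound exposure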; also: potency is read from the fitted curve at half-maximal effect)
# How it was run: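 Agonist L165041 (300 nM final) added with compound to PPARd-bla HEK293H UAS-bla reporter cells; 17 h incubation at 37 C. Read-out: LiveBLAzer FRET substrate, 2 h at room temperature, fluorescence intensity.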
# [4] = qHTS assay to identify small molecule agonists of the farnesoid-X-receptor (FXR) signaling pathway - cell viability counter screen (AID 743218); also: nearly all actives have a fitted effect of over 45% in size; also: potency is read from the fitted curve at half-maximal effect
# How it was run: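 Viability counter screen in the same wells: CellTiter-Glo luminescence, 30 min room-temperature incubation, measured after the beta-lactamase read. Cells were GeneBLAzer FXR-UAS-bla HEK 293T, compound-treated 16 h at 37C.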
# [5] = qHTS assay to identify small molecule antagonists of the farnesoid-X-receptor (FXR) signaling pathway - cell viability counter screen (AID 743221; active = well fitted cell-killing curve with a large enough effect in the repeat runs, not every such curve was filed as active; also: nearly all actives have a fitted effect of over 50% in size; also: potency is read from the fitted curve at half-maximal effect)
# How it was run: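 CellTiter-Glo, 30 min RT, luminescence; same wells as the LiveBLAzer FRET read. Cells: FXR-UAS-bla HEK 293T. Treatment: compound with chenodeoxycholic acid 50 uM final, 16 h at 37 C.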
# [6] = qHTS assay to identify small molecule agonists of the vitamin D receptor (VDR) signaling pathway - cell viability counter screen (AID 743224); also: nearly all actives have a fitted effect of over 50% in size; also: potency is read from the fitted curve at half-maximal effect
# How it was run: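 Counter screen run in the same wells as the VDR-bla reporter assay: CellTiter-Glo luminescence, 30 min at room temperature, after 16 h compound treatment at 37C of cells pre-plated for 4 h.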
# [7] = qHTS assay to identify small molecule antagonists of the vitamin D receptor (VDR) signaling pathway - cell viability counter screen (AID 743225); also: nearly all actives have a fitted effect of over 50% in size; also: potency is read from the fitted curve at half-maximal effect
# How it was run: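 Cytotoxicity toward the VDR-bla HEK 293T line was scored by ATP-based CellTiter-Glo luminescence, read in the wells already used for the beta-lactamase readout after 16 h compound treatment under 3 nM 1-alpha,25-dihydroxyvitamin D3 stimulation.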
# [8] = qHTS assay to identify small molecule agonists of the NFkB signaling pathway - cell viability counter screen (AID 1159515; calls by dose curve; also: nearly all actives have a fitted effect of over 55% in size; also: potency is read from the fitted curve at half-maximal effect)
# How it was run: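 Read by CellTiter-Glo luminescence (30 min, room temperature) in the wells also used for the beta-lactamase FRET read. ME-180 NFkB-bla cells at 2,000 per well were plated overnight, then exposed to compound for 5 hr at 37 C.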
# [9] = qHTS assay to identify small molecule agonists of the endoplasmic reticulum stress response signaling pathway - cell viability counter screen (AID 1159517; calls by dose curve; also: nearly all actives have a fitted effect of over 50% in size; also: potency is read from the fitted curve at half-maximal effect)
# How it was run: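 ESRE-bla HeLa cells (1,500/well) were plated overnight at 37 C and exposed to compounds for 5 hr. After the 2 hr beta-lactamase substrate read, CellTiter-Glo went into the same wells, and luminescence was read after 30 min at room temperature.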
# [10] = qHTS assay to identify small molecule antagonists of the retinoid-related orphan receptor gamma (ROR-gamma) signaling pathway - cell viability counter screen (AID 1159520); also: nearly all actives have a fitted effect of over 50% in size; also: potency is read from the fitted curve at half-maximal effect
# How it was run: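 Cytotoxicity was read from cellular ATP (CellTiter-Glo luminescence) after 16 hr at 37 C with 1 uM doxycycline induction. The inducer was added 2 hr after compound transfer to Tet-on ROR gamma CHO cells.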
# [11] = biological target: Nuclear receptor ROR-gamma (Homo sapiens) (UniProt P51449); assay: qHTS assay to identify small molecule antagonists of the retinoid-related orphan receptor gamma (ROR-gamma) signaling pathway (AID 1159521; also: nearly all actives have a fitted effect of over 50% in size; also: potency is read from the fitted curve at half-maximal effect)
# How it was run: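 Readout: ONE-Glo luciferase luminescence, 30 min at room temperature. System: Tet-on RORγ CHO, RORE-LUC. Sequence: compound 2 h, doxycycline 1 uM final, 16 h at 37 C.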
# [12] = qHTS assay to identify small molecule agonists of the AP-1 signaling pathway - cell viability counter screen (AID 1159525; calls by dose curve; also: nearly all actives have a fitted effect of over 55% in size; also: potency is read from the fitted curve at half-maximal effect)
# How it was run: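 Intracellular ATP by Cell Titer Glo luminescence (30 min, RT) in the same ME-180 AP-1-bla wells after the 5 h compound exposure at 37 °C. Normalised to tetra n-octyl ammonium bromide and DMSO controls.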
# [13] = qHTS assay to identify small molecule agonists of the AP-1 signaling pathway (AID 1159526; calls by dose curve; also: potency is read from the fitted curve at half-maximal effect)
# [14] = biological target: Vitamin D3 receptor (Homo sapiens) (UniProt P11473); assay: qHTS assay to identify small molecule antagonists of the vitamin D receptor (VDR) signaling pathway (AID 743223; active = well fitted inhibition curve with a large enough effect in the signal ratio in the repeat runs, not every such curve was filed as active; the % refers to the signal ratio; also: potency is read from the fitted curve at half-maximal effect)
# How it was run: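 After VDR-bla cells are plated and left 4 h at 37C, DMSO-dissolved compounds and 3 nM (final) calcitriol agonist are added. Incubation continues 16 h at 37C; FRET beta-lactamase substrate then develops 2 h at room temperature.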
# [15] = biological target: Peroxisome proliferator-activated receptor delta (Homo sapiens) (UniProt Q03181); assay: qHTS assay to identify small molecule agonists of the peroxisome proliferator-activated receptor delta (PPARd) signaling pathway (AID 743212; calls by dose curve;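 also: HEK293H cells with PPARd UAS beta-lactamase reporter GeneBLAzer system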)
# How it was run: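 Beta-lactamase reporter readout: a ratiometric FRET signal from the LiveBLAzer substrate after 2 h at room temperature. Compound exposure at 37 °C in PPARδ-bla HEK293H cells driven by an upstream activator sequence.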
# [16] = biological target: Vitamin D3 receptor (Homo sapiens) (UniProt P11473); assay: qHTS assay to identify small molecule agonists of the vitamin D receptor (VDR) signaling pathway (AID 743222; calls by dose curve; also: potency is read from the fitted curve at half-maximal effect)
# How it was run: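 Agonist mode, beta-lactamase reporter: fluorescence from LiveBLAzer B/G FRET substrate (2 h, room temperature) read after 16 h compound treatment at 37 C of VDR-bla cells, which were pre-incubated 4 h after seeding.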
# [17] = biological target: Retinoic acid receptor RXR-alpha (Homo sapiens) (UniProt P19793); assay: qHTS assay to identify small molecule agonists of the RXR signaling pathway (AID 1159527; calls by dose curve; also: nearly all actives have a fitted effect of over 35% in size; also: potency is read from the fitted curve at half-maximal effect)
# How it was run: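 Reporter activation is measured as beta-lactamase activity via FRET substrate cleavage (emission 460/530 nm) in HEK 293T cells expressing an RXR-alpha-driven bla construct, following 16 hr compound exposure at 37 C.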
# [18] = biological target: Bile acid receptor (Homo sapiens) (UniProt Q96RI1); assay: qHTS assay to identify small molecule antagonists of the farnesoid-X-receptor (FXR) signaling pathway (AID 743217; active = well fitted inhibition curve with a large enough effect in the signal ratio in the repeat runs, not every such curve was filed as active; the % refers to the signal ratio)
# How it was run: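 Antagonist mode: chenodeoxycholic acid at 50 uM final stimulates a UAS-driven beta-lactamase reporter in HEK 293T FXR-bla cells during 16 h, 37C compound exposure. Read-out is FRET substrate fluorescence after 2 h at room temperature.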
# [19] = biological target: Bile acid receptor (Homo sapiens) (UniProt Q96RI1); assay: qHTS assay to identify small molecule agonists of the farnesoid-X-receptor (FXR) signaling pathway (AID 743220; active = well fitted activation curve with a large enough effect in the signal ratio in the repeat runs, not every such curve was filed as active; the % refers to the signal ratio)
# How it was run: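 FXR-UAS-bla HEK 293T cells carrying a UAS-driven beta-lactamase reporter were plated for 5 h at 37C/5% CO2, then exposed to DMSO-dissolved Tox21 10K compounds for 16 h at 37C. A LiveBLAzer B/G FRET substrate was loaded for 2 h at room temperature before fluorescence reading.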
# [20] = qHTS assay to identify small molecule agonists of the endoplasmic reticulum stress response signaling pathway (AID 1159516; active = well fitted activation curve with a large enough effect in the signal ratio in the repeat runs, not every such curve was filed as active; the % refers to the signal ratio)
# How it was run: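 Ratiometric FRET readout (405 nm excitation; 460 and 530 nm emission) of a beta-lactamase gene driven by the ER stress response element, after 2 hr substrate loading. HeLa ESRE-bla cells were seeded overnight and treated with compounds for only 5 hr at 37 C.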
# Sequence of Retinoic acid receptor RXR-alpha (Homo sapiens) (P19793 whole entry, looked up): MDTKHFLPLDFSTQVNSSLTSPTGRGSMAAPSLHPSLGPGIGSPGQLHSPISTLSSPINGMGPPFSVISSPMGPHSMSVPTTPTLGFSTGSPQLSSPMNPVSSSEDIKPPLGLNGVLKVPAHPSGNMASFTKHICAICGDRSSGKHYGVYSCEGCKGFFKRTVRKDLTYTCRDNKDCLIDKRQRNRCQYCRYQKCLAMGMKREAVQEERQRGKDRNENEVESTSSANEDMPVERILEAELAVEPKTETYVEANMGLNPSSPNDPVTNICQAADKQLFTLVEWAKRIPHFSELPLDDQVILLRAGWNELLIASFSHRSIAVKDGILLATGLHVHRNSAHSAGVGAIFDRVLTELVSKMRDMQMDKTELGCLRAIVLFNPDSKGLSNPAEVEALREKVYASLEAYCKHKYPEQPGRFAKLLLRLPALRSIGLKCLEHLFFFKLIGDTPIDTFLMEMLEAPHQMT
# Sequence of Peroxisome proliferator-activated receptor delta (Homo sapiens) (Q03181 whole entry, looked up): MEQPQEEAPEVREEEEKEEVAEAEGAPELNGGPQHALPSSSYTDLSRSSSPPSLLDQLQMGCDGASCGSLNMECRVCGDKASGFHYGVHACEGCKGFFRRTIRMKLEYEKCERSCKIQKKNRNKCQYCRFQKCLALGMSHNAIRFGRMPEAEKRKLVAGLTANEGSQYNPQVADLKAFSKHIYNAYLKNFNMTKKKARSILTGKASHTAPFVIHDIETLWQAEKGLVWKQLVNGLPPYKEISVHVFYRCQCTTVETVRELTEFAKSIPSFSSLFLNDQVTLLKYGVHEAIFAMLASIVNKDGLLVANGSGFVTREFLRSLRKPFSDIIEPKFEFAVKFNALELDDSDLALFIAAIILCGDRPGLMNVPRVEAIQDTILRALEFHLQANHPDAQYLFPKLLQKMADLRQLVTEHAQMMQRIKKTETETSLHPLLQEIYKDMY
# Sequence of Vitamin D3 receptor (Homo sapiens) (P11473 whole entry, looked up): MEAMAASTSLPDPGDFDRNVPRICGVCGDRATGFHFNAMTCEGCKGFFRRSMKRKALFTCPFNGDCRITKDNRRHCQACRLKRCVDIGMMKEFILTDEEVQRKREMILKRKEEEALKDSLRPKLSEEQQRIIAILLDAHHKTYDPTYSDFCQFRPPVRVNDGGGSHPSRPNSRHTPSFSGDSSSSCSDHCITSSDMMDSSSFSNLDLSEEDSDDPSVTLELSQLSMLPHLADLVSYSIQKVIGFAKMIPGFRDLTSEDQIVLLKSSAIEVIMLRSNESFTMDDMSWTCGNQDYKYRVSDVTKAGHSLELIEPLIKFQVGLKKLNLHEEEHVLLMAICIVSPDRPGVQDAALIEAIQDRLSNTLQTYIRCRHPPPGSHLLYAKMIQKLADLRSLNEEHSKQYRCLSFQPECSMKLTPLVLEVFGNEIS
# Sequence of Bile acid receptor (Homo sapiens) (Q96RI1 whole entry, looked up): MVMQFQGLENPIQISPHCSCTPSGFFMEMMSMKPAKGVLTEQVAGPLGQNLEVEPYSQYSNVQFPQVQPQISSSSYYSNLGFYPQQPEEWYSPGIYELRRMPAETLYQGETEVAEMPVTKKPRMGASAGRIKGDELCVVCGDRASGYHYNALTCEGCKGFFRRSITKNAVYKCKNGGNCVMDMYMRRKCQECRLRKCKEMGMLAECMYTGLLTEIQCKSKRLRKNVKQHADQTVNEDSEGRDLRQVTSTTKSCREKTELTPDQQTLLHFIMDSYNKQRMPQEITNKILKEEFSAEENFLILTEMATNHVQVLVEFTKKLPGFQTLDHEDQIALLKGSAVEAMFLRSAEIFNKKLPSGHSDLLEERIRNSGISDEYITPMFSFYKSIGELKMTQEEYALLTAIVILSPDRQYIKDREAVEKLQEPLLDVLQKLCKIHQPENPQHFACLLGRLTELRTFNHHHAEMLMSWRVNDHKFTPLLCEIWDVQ
SMILES,Potency [1],Potency [2],Potency [3],Potency [4],Potency [5],Potency [6],Potency [7],Potency [8],Potency [9],Potency [10],Potency [11],Potency [12],Potency [13],Potency [14],Potency [15],Potency [16],Potency [17],Potency [18],Potency [19],outcome [20]
CCN(CC)C(=S)SSC(=S)N(CC)CC,110 nM (active) and 44.7 nM (active) and 150 nM (active),123 nM (active) and 39.8 nM (active) and 150 nM (active),87.1 nM (active),91.5 nM (active),222 nM (active) and 188 nM (active),110 nM (active) and 39.8 nM (active) and 188 nM (active),inactive,1 µM (active) and inactive,inactive,24.3 µM (active) and 176 nM (active),344 nM (active) and 44.3 nM (active) and 188 nM (active),,,,,,,,,
CN(C)c1ccc(C(=C2C=CC(=[N+](C)C)C=C2)c2ccccc2)cc1,347 nM (active) and 1.33 µM (active),,,437 nM (active) and 2.37 µM (active),617 nM (active) and 1.5 µM (active),,490 nM (active) and 3.38 µM (active),3.09 µM (active) and 10.7 µM (active),27.5 µM (active),5.45 µM (active) and 4.22 µM (active) and 10.6 µM (active),,13.8 µM (active) and 23.9 µM (active) and 10.7 µM (active),0.848 µM (active),,,,,,,
CCCCCCCCCCCCc1ccccc1O,13.6 µM (active) and 34.7 µM (active),,,17.2 µM (active) and 30.9 µM (active),43.1 µM (active) and 43.6 µM (active),10.8 µM (active) and 19.5 µM (active),17.2 µM (active) and 21.9 µM (active),19.2 µM (active) and 21.9 µM (active),17.2 µM (active) and 24.5 µM (active),60.3 µM (active) and 27.3 µM (active),,13.6 µM (active) and 17.4 µM (active),,15.3 µM (active) and 19.5 µM (active),,,,,,
CCOc1ccc2c(c1)C(C)=CC(C)(C)N2,inactive,inactive,,inactive,inactive,inactive,inactive,inactive,inactive,inactive,inactive,inactive,,,inactive,,,,,
CC(C)CCCCCCc1ccc(O)cc1,35.3 µM (active),39.6 µM (active) and 43.6 µM (active),inactive,,22.3 µM (active) and 49 µM (active),,31.4 µM (active) and 38.9 µM (active),39.6 µM (active) and 38.9 µM (active),35.3 µM (active) and 54.9 µM (active),24.8 µM (active),2.48 µM (active),25 µM (active) and 49 µM (active),,22.3 µM (active) and 43.6 µM (active),inactive,inactive,,,,
CCN(CC)c1ccc2c(C)cc(=O)oc2c1,inactive,inactive,,inactive,inactive,,inactive,inactive,inactive,inactive,inactive,inactive,,,,,,,,
Nc1ccc2cc3ccccc3cc2c1,inactive,inactive,,inactive,inactive,,inactive,inactive,inactive,inactive,,inactive,inactive,,,,,,,
Cc1cccc2n[nH]nc12,inactive,,inactive,inactive,inactive,inactive,inactive,inactive,inactive,inactive,,inactive,inactive,,inactive,inactive,inactive,,,
Nc1cc(S(=O)(=O)O)cc2cc(S(=O)(=O)O)cc(O)c12,inactive,inactive,,inactive,inactive,inactive,inactive,inactive,inactive,inactive,inactive and 30.6 µM (active),inactive,inactive,,,24.4 µM (active),inactive and 24.5 µM (active),inactive,inactive,
"Cc1c2oc3c(C)ccc(C(=O)N[C@@H]4C(=O)N[C@H](C(C)C)C(=O)N5CCC[C@H]5C(=O)N(C)CC(=O)N(C)[C@@H](C(C)C)C(=O)O[C@@H]4C)c3nc-2c(C(=O)N[C@@H]2C(=O)N[C@H](C(C)C)C(=O)N3CCC[C@H]3C(=O)N(C)CC(=O)N(C)[C@@H](C(C)C)C(=O)O[C@@H]2C)c(N)c1=O (I: T[dV]P[Sar][NMeV] / II: T[dV]P[Sar][NMeV]; ester I:1-I:C, II:1-II:C; linker I:N-II:N via Actinocin(9to1))",26.8 µM (active) and inactive,,1.7 nM (active) and 11.9 nM (active),,inactive,26.8 µM (active) and inactive,inactive,inactive,26.8 nM (active) and 107 nM (active),59.4 nM (active) and 59.6 nM (active),29.8 nM (active) and 188 nM (active),inactive,,,inactive,inactive,,,,
CCn1c2ccccc2c2cc(N)ccc21,inactive,inactive,inactive,inactive,inactive,,inactive,inactive,inactive,inactive,,inactive,inactive,,inactive,,inactive,,,
Cc1cc(C2(c3cc(C)c(O)cc3C)OS(=O)(=O)c3ccccc32)c(C)cc1O,inactive,inactive,,inactive,inactive,,inactive,inactive,,inactive,inactive,inactive,inactive,,,,inactive,,,inactive
CCCCC(CC)COC(=O)CC(C(=O)OCC(CC)CCCC)S(=O)(=O)O (stereo not drawn),37.4 µM (active) and 24.5 µM (active),15.5 µM (active),inactive,52.9 µM (active) and 43.6 µM (active),43.6 µM (active),,21.1 µM (active) and 15.5 µM (active),47.1 µM (active) and 49 µM (active),,inactive,inactive,42 µM (active) and 49 µM (active),,,,inactive,,,,
